Data on one sequence can be found in publication PMC7862700, “An all-to-all approach to the identification of sequence-specific readers for epigenetic DNA modifications on cytosine”.

Test in all cases: DAPPL (digital affinity profiling via proximity ligation, sequencing); 10 mM Tris-HCl pH 7.5, 50 mM NaCl, 1 mM DTT, 4% glycerol, room temperature, 30 min; GST-TFs on glutathione beads, 16-mer random dsDNA library, 0.1% formaldehyde crosslink after washing; high values mean tight binding
Holding throughout (details): protein: recombinant; tags: N-terminal GST; dsDNA, one strand shown

One experiment has as its target ELF1 (Homo sapiens, UniProt P32519 1-619). The essentials:
(§1)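 Sequencing on an Illumina NextSeq500 followed washing, crosslinking with 0.1% formaldehyde, proximity ligation (BsaI/T4 ligase, 1 h, 37 °C) and PCR amplification of pools that had been incubated for 30 min at room temperature with 200 nmole of a random double-stranded 16-mer DNA library in Tris/NaCl/DTT/glycerol buffer. Each pool held DNA-barcoded human transcription factors, expressed in yeast as GST fusions and captured on glutathione beads, plus a tag-only sample. Binding signal is a hexamer's read frequency for a factor divided by its frequency in the tag-only sample.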

The next experiment addresses T1, EHF (Homo sapiens, UniProt Q9NZC4 1-300).
T1 sequence: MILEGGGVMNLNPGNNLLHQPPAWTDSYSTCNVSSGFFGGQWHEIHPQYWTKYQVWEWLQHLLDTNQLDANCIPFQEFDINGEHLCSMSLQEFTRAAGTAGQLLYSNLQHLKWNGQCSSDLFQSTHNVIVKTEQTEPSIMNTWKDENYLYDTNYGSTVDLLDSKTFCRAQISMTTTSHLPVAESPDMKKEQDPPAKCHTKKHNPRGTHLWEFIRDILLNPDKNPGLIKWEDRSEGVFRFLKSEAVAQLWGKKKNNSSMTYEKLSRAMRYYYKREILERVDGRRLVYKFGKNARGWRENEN
The essentials:
as §1

Another experiment deals with T2, ELK3 (Homo sapiens, UniProt P41970 1-407).
T2 sequence: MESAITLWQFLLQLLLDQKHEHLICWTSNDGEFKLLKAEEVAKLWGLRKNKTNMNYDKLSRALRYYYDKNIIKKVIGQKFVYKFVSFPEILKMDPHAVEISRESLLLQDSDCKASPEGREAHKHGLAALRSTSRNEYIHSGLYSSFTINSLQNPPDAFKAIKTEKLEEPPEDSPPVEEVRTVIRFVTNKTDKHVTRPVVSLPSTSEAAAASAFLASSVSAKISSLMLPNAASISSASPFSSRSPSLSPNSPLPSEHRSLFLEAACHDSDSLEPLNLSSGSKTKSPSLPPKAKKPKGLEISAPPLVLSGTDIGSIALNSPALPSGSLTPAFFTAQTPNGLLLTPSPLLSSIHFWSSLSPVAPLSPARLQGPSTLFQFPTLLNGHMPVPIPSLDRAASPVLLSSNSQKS
The essentials: as §1

A further experiment deals with T3, SPIC (Homo sapiens, UniProt Q8N5J4 1-248).
T3 sequence: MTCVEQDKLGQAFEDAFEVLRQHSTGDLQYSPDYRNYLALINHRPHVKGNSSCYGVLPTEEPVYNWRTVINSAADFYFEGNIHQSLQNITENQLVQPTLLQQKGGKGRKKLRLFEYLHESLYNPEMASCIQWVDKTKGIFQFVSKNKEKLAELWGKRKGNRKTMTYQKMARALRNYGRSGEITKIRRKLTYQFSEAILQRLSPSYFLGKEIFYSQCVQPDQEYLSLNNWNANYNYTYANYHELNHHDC
In short, it runs like this: as §1

In the next experiment the target is ELF4 (Homo sapiens, UniProt Q99607 1-663). In short, it runs like this:
as §1

The next experiment deals with T4, ELK4 (Homo sapiens, UniProt P28324-2 1-405).
T4 sequence: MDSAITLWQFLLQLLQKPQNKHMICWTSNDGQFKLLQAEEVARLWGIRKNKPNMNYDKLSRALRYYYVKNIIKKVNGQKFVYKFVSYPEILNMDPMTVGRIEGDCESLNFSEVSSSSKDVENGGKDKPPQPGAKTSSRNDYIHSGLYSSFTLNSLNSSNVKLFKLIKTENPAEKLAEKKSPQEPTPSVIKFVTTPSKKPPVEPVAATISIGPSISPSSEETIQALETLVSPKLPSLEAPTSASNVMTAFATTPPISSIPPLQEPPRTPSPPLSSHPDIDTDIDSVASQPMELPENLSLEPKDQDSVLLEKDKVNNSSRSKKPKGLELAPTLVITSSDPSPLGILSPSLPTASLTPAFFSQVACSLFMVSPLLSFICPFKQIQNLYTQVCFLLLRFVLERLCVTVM
The essentials:
as §1

The next experiment deals with T5, ELF3 (Homo sapiens, UniProt P78545 1-371).
T5 sequence: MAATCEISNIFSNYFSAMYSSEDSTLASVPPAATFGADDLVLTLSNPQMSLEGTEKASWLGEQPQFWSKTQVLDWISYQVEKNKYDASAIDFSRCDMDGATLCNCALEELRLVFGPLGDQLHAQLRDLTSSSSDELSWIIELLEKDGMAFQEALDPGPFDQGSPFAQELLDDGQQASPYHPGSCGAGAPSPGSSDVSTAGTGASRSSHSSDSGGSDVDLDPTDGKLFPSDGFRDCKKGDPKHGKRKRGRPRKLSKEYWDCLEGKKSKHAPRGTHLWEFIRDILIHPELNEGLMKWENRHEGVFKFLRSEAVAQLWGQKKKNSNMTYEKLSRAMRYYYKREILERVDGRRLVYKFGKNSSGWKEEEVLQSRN
In short, it runs like this:
as §1

For another experiment, the target named is ETV1 (Homo sapiens, UniProt P50549 1-477). The essentials: as §1
For another experiment, the target named is T6, ERF (Homo sapiens, UniProt P50548 1-548).
T6 sequence: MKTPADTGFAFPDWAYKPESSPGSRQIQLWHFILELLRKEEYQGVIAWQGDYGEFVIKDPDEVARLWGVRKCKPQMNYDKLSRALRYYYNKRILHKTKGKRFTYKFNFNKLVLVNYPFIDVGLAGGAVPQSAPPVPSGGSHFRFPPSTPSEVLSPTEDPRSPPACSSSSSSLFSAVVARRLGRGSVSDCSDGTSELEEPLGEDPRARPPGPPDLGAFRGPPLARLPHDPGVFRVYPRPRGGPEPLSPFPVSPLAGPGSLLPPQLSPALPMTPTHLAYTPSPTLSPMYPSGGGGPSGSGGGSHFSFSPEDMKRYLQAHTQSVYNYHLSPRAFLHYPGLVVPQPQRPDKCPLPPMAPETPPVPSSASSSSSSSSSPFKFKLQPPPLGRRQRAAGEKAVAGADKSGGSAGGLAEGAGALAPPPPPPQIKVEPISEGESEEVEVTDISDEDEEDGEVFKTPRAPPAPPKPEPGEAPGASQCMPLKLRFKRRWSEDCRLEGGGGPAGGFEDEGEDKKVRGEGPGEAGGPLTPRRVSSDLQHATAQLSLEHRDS
In short, it runs like this:
as §1

The next experiment has as its target T7, ETV3L (Homo sapiens, UniProt Q6ZN32 1-361).
T7 sequence: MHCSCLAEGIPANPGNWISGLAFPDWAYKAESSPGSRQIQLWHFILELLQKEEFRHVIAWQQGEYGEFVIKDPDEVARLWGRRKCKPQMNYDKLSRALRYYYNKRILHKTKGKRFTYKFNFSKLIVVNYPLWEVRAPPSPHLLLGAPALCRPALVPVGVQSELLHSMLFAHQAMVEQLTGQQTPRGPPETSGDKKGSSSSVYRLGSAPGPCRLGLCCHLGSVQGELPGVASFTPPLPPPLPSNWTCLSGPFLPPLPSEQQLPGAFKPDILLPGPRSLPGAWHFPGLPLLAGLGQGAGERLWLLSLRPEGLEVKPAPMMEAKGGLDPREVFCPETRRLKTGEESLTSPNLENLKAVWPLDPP
In short, it runs like this:
as §1

In the next experiment the target is T8, ETS2 (Homo sapiens, UniProt P15036 1-469).
T8 sequence: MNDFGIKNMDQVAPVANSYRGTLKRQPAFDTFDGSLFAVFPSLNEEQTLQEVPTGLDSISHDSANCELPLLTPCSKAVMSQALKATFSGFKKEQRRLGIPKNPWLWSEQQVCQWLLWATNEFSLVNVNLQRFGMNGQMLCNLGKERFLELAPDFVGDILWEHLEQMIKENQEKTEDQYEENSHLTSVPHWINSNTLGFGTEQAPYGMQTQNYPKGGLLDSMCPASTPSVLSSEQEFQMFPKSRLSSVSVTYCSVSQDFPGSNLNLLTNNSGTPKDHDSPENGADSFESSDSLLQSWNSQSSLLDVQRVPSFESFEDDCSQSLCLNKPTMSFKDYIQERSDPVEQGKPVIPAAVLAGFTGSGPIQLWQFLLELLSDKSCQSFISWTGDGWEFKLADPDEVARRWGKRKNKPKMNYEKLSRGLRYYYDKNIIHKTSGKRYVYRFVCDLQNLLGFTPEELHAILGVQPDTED
In short, it runs like this:
as §1

A further experiment concerns the target T9, ETV7 (Homo sapiens, UniProt Q9Y603 1-341).
T9 sequence: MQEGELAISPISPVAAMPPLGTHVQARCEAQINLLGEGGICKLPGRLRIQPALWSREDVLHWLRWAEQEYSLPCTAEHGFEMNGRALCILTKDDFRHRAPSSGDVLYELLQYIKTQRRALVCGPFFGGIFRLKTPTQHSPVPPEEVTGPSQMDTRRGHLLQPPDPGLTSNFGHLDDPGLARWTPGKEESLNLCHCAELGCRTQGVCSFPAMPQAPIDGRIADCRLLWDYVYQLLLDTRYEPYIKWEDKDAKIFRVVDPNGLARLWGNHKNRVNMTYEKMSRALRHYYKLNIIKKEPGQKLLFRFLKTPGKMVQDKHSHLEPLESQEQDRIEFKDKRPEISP
The essentials: as §1

The next experiment concerns the target T10, ETV3 (Homo sapiens, UniProt P41162-2 1-143).
T10 sequence: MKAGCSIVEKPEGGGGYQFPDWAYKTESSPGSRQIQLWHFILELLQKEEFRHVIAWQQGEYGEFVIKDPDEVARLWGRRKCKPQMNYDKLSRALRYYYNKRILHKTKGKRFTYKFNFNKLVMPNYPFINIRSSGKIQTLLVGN
In short, it runs like this: as §1

The next experiment concerns the target ETV6 (Homo sapiens, UniProt P41212 1-452). The essentials: as §1

ELF4, sequence (Q99607 whole entry): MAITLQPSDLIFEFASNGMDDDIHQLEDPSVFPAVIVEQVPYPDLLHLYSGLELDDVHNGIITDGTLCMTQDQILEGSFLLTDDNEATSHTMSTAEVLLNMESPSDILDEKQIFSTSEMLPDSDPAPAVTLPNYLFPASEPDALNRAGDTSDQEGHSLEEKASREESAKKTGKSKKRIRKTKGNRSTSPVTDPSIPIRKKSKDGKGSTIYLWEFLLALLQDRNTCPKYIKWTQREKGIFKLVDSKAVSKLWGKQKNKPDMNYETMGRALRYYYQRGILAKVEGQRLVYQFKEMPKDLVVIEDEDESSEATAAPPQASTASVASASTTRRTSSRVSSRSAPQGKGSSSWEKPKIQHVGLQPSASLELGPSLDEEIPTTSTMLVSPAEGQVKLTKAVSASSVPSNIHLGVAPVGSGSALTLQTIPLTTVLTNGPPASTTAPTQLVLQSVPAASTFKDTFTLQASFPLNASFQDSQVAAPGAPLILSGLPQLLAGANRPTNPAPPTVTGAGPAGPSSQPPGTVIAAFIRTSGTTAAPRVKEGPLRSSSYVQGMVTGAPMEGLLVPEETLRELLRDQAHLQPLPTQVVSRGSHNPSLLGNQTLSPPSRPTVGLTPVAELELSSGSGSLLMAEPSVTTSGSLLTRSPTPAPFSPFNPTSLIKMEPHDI
ETV1, sequence (P50549 whole entry): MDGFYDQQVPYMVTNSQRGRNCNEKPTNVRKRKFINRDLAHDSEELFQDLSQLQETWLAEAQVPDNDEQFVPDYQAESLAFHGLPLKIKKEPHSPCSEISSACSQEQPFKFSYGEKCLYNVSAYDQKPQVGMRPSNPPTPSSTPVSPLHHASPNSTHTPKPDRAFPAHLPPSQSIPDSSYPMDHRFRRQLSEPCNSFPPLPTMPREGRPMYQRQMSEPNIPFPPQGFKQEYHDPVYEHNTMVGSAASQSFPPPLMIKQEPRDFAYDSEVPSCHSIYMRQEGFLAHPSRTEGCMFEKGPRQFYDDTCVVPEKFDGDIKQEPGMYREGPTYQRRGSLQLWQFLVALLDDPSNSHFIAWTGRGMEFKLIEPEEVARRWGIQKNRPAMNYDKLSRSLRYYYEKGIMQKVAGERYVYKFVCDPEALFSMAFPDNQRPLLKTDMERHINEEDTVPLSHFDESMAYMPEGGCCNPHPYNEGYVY
ETV6, sequence (P41212 whole entry): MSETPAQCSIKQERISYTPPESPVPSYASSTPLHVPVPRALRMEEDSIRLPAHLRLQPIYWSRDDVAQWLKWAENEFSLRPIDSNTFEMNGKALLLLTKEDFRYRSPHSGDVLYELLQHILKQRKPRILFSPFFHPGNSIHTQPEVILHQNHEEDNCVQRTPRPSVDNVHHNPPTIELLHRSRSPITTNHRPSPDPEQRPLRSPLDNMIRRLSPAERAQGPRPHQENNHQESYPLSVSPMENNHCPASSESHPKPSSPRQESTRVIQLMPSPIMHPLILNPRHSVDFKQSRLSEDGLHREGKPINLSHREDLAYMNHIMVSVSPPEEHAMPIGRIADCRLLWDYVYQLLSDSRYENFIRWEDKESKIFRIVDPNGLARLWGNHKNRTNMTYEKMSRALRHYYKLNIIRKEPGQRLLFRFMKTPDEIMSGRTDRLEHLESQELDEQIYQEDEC
ELF1, sequence (P32519 whole entry, the tested form may be a part): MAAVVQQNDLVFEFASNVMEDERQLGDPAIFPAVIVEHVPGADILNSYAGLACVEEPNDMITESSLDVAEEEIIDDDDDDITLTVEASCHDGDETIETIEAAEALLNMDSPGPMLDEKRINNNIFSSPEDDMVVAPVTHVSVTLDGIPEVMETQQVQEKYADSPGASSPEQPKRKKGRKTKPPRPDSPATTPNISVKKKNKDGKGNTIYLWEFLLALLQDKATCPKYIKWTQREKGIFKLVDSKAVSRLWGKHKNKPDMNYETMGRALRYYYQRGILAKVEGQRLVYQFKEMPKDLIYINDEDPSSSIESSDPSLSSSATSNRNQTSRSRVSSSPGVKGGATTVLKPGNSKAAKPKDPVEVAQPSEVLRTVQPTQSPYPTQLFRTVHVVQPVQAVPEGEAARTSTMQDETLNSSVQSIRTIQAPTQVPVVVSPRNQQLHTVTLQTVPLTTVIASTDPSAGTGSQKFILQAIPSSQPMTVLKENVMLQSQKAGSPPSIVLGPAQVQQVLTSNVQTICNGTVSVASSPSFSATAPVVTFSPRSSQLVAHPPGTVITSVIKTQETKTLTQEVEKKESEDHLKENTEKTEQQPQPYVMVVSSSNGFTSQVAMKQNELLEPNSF

As for AGCTAG, the binding signal is 1.06 fold enrichment (6-mer frequency, TF over GST control) with ELF1; 1.02 fold enrichment (6-mer frequency, TF over GST control) with EHF; 1 fold enrichment (6-mer frequency, TF over GST control) with ELK3; 1.08 fold enrichment (6-mer frequency, TF over GST control) in the experiment with SPIC; 1.05 fold enrichment (6-mer frequency, TF over GST control) with ELF4; 1.01 fold enrichment (6-mer frequency, TF over GST control) in the experiment with ELK4. The binding signal with ELF3 is 1.1 fold enrichment (6-mer frequency, TF over GST control); with ETV1, 1.05 fold enrichment (6-mer frequency, TF over GST control); with ERF, 1.08 fold enrichment (6-mer frequency, TF over GST control); with ETV3L, 1.11 fold enrichment (6-mer frequency, TF over GST control); with ETS2 it was 1.07 fold enrichment (6-mer frequency, TF over GST control); with ETV7 it was 1.17 fold enrichment (6-mer frequency, TF over GST control). Also, the binding signal with ETV3 was 1.01 fold enrichment (6-mer frequency, TF over GST control); with ETV6, 1.03 fold enrichment (6-mer frequency, TF over GST control).
